Source: PubChem
Compounds with a hit are over-represented: about 4.1% of the library has one in this group of screens.
DAX1 inh-1: blocks DAX1 repression of SF-1 activated StAR promoter | HEK293T StAR-luciferase reporter, SF-1/DAX-1 repression relief | inhibition, % at 6.8 µM | 370,000 tested, 1.1% active | AID 652010;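 active = inhibition above the mean over all tested compounds plus 3 SD, cut at about 3.6% in these data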;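 also: higher inhibition means more luminescence from relief of DAX-1 repression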
DAX1 inh-2: inhibitors of human orphan nuclear receptor DAX1 (NR0B1). 340,000 tested, 0.99% active. inhibition, % at 6.75 µM. AID 504766. HEK293 Gal4-DAX1 luciferase reporter, luminescence;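 active = inhibition above the mean over all tested compounds plus 3 SD, cut at about 4.2% in these data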;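 also: inhibition shows as a rise in luminescence from relieved DAX1 repression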
hcDAF12 agonist: H. contortus DAF-12 activation, primary screen; HEK293 hcDAF-12 lit1-tk-luc reporter, luminescence; 0% DMSO, 100% Δ7-dafachronic acid; activation, % at 6.8 µM; 370,000 tested, 1.4% active; AID 652067;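 active = activation above the mean of all tested compounds plus 3 SD, cut at about 5.5% in these data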
ssDAF12 agonist: S. stercoralis DAF-12 activation, primary screen. HEK293 ssDAF-12/GRIP1 lit1-tk-luc reporter, luminescence; % of 3 µM dafachronic acid response. activation, % at 6.8 µM. 370,000 tested, 1% active. AID 652126;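 active = activation above the mean over all tested compounds plus 3 SD, cut at about 0.9% in these data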
hgDAF12 agonist: activates the H. glycines DAF-12 receptor ligand-binding domain | HEK293 GAL4-hgDAF12 UAS-luciferase reporter, agonist luminescence; normalized to butyrate control | activation, % at 6.8 µM | 370,000 tested, 1.8% active;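 active = activation above a cutoff set at the mean of all screened compounds plus 3 SD, cut at about 10% in these data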
DAX1 conf: confirmation of human DAX1 (NR0B1) inhibitors; AID 652134; shares compounds with DAX1 inh-1; HEK293T StAR-promoter luciferase reporter, SF-1/DAX-1 repression; 2,400 tested, 87% active; inhibition, % at 6.8 µM;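 active = inhibition above the average of every tested compound plus 3 SD, cut at about 3.8% in these data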;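 also: active compounds raise luminescence by relieving repression of the StAR reporter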
SF1 AF2mut Luc: counter-screen for DAX1 inhibitors: nonselective inhibitors with SF-1 AF2 mutant; shares compounds with DAX1 inh-1; HEK293 StAR-luciferase, luminescence; inhibition, % at 6.8 µM; 2,400 tested, 78% active;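 active = inhibition above the mean of all tested compounds plus 3 SD, cut at about 3% in these data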
LXRb hcDAF ctr: counter-screen for hcDAF-12 agonists: agonists of human LXR-beta; shares compounds with hcDAF12 agonist; HEK293 Gal4-LXR tk-luc reporter, luminescence, 24 h; normalized: DMSO 0%, positive control 100%; activation, % at 6.8 µM; 3,400 tested, under 10 active; AID 743027;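 active = mean percent activation of the reporter above a cutoff set as the average over tested compounds plus their standard deviation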
Target sequence (P55055 whole entry, looked up, the tested form may be a part): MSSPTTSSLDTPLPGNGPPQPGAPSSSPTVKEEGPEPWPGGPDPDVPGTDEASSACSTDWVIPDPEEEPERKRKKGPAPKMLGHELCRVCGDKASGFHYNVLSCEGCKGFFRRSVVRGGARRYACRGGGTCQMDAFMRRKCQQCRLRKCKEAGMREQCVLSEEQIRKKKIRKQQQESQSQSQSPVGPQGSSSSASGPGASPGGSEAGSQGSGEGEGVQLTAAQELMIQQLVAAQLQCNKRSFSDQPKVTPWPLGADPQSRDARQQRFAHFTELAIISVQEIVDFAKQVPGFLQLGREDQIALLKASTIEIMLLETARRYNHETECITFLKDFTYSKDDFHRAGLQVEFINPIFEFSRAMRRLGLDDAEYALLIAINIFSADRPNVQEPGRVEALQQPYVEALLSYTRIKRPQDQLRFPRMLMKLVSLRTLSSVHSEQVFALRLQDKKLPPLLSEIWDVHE
hcDAF12 conf: confirmation of H. contortus DAF-12 agonists | shares compounds with hcDAF12 agonist | HEK293 hcDAF-12 lit1-tk-luc reporter, luminescence; % of Δ7-dafachronic acid response | activation, % at 6.8 µM | 3,400 tested, 61% active;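 active = mean activation across triplicate tests above the threshold derived from the earlier primary screen, cut at about 5.5% in these data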
hgDAF12 ag: confirmation of H. glycines DAF-12 agonists; shares compounds with hgDAF12 agonist; HEK293 GAL4-hgDAF12 luciferase reporter, agonist mode; percent of butyrate response; activation, % at 6.8 µM; 3,300 tested, 80% active;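 active = mean activation over triplicate wells above the hit cutoff derived from the earlier primary screen, cut at about 11% in these data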
LXRb DAF12 ctr: counter-screen for DAF-12 agonists: agonists of human LXR-beta; shares compounds with hgDAF12 agonist; HEK293 Gal4-LXR luciferase reporter, 24 h; activation, % at 6.8 µM; 3,300 tested, under 10 active;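 active = mean activation of the triplicate above a set limit carried over from the primary screen, none filed active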
Of the large screens only hits and unclear results are named; the others gave an inactive call (follow-up assays come after a bar, where shown).

Cc1nc2ccc(-c3nc4ccccc4[nH]3)cc2[nH]1	DAX1 inh-1 5.6, hcDAF12 agonist 8.3, hgDAF12 agonist 19 | DAX1 conf 12 | SF1 AF2mut Luc 6.4 | LXRb hcDAF ctr inactive | hcDAF12 conf 8.1 | hgDAF12 ag 19 | LXRb DAF12 ctr inactive
CC(C)[C@@H]1C(=O)N[C@H](Cc2cn(S(=O)(=O)c3ccccc3)c3ccccc23)C(=O)N1C	none (no result: DAX1 inh-1, DAX1 inh-2)
Cn1c(/N=C(\N)c2ccccc2)nc2ccccc21	DAX1 inh-1 8.4, DAX1 inh-2 4.5, hcDAF12 agonist 14, ssDAF12 agonist 1.7, hgDAF12 agonist 21 | DAX1 conf 13 | SF1 AF2mut Luc 9.9 | LXRb hcDAF ctr inactive | hcDAF12 conf 17 | hgDAF12 ag 20 | LXRb DAF12 ctr inactive
COC(=O)[C@]12C[C@H](CC(=O)NCc3ccc(OC)c(OC)c3)C(=O)N(Cc3ccco3)C1=C[C@H](COCc1ccccc1)O[C@@H]2C	none (no result: DAX1 inh-2)
Cc1ccc(-c2nc3ccc(C)cn3c2Cc2ccsc2)cc1	DAX1 inh-1 11, hgDAF12 agonist 17 (no result: DAX1 inh-2) | DAX1 conf 7.0 | SF1 AF2mut Luc 3.0 | hgDAF12 ag inactive | LXRb DAF12 ctr inactive
C/C(=N\NC(=O)c1ccccc1F)c1cccc(NC(=O)c2ccc(C)cc2)c1	DAX1 inh-1 5.0, hgDAF12 agonist 13.5 | DAX1 conf inactive | SF1 AF2mut Luc inactive | hgDAF12 ag inactive | LXRb DAF12 ctr inactive
C/C(=N\NC(=O)c1ccn(C)n1)c1ccc(NC(=O)C2CCC2)cc1	none
COc1ccc(S[C@]2(C(=O)N3CCCC3)CC(=O)N(c3ccc4c(ccn4C)c3)[C@@H]2c2ccc(OC)cc2)cc1	none (no result: DAX1 inh-2)
Oc1ccc(N=Nc2n[nH]c(-c3ccccc3)n2)cc1	DAX1 inh-1 7.1, hgDAF12 agonist 15 | DAX1 conf 15 | SF1 AF2mut Luc 9.2 | hgDAF12 ag 17 | LXRb DAF12 ctr inactive
Cc1sc2nc(CN3CCOCC3)nc(NS(=O)(=O)c3ccc4c(c3)OCCO4)c2c1C	none
Oc1[nH]c2ccccc2c1C=Nc1ccc2c(c1)OCO2	DAX1 inh-1 6.6, DAX1 inh-2 5.1, hcDAF12 agonist 7.0, hgDAF12 agonist 16.9 | DAX1 conf 16.3 | SF1 AF2mut Luc 8.2 | LXRb hcDAF ctr inactive | hcDAF12 conf 6.8 | hgDAF12 ag 19.1 | LXRb DAF12 ctr inactive
Nc1nc(-c2ccc(-c3ccccc3)cc2)cs1	DAX1 inh-1 6.3, hgDAF12 agonist 19 | DAX1 conf 10 | SF1 AF2mut Luc 6.8 | hgDAF12 ag 20 | LXRb DAF12 ctr inactive
CN(C)CC(c1ccc(O)cc1)C1(O)CCCCC1 (centres undefined)	none (no result: DAX1 inh-2)
COc1ccc(/C=N/N=C(\N)c2nonc2N)cc1	DAX1 inh-1 8.7, hcDAF12 agonist 12.2, hgDAF12 agonist 15.5 | DAX1 conf 14.4 | SF1 AF2mut Luc 5.9 | LXRb hcDAF ctr inactive | hcDAF12 conf 6.6 | hgDAF12 ag 16.1 | LXRb DAF12 ctr inactive
O=C(c1cccc(F)c1)N(Cc1ccccn1)CC1CCCO1 (centres undefined)	none (no result: DAX1 inh-2)
Clc1ccc(OCc2cc(-c3ccccc3)no2)c(Cl)c1	DAX1 inh-1 7.5, hcDAF12 agonist 7.2, ssDAF12 agonist 0.9, hgDAF12 agonist 14.6 | DAX1 conf 9.3 | SF1 AF2mut Luc inactive | LXRb hcDAF ctr inactive | hcDAF12 conf 10.0 | hgDAF12 ag inactive | LXRb DAF12 ctr inactive
CCOc1ccc(/C=C2/SC(=O)NC2=S)cc1	none
Cc1cc(C)nc(NC(=S)Nc2ccc(F)cc2F)c1	none
CCc1sc(C(=O)Nc2ccc(NC(C)=O)cc2)cc1C	none
